Assay results published in PubChem BioAssay AID720706 (Broad Institute, 2013).
Hit rate of the full screen: of about 350,000 compounds, about 5,500 (1.6%) were called active.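 The calls were made as follows: active = significant combined selectivity score with lowered wild-type GFP, culture density cut under 30%, mutant RFP and density less affected; inactive = any of these conditions unmet.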 Many of the other results were omitted from the sample, so actives are more common in it than they were.

Assay: GFP drop in mixed WT/humanized-ribosome E. coli culture – GFP/RFP fluorescence, OD600, single point, bacterial rRNA inhibitor project, primary screen (AID 720706)
Conditions: E. coli WT GFP vs humanized-ribosome RFP mutants, 24 h; GFP signal change (wild-type ribosome): stronger effect = lower value, DMSO median 0, no signal -100; OD600 change: measured here: OD600 growth, DMSO median 0, no signal -100; RFP signal change: measured here: RFP humanized mutant strains, DMSO median 0, no signal -100, concentration not given here

Structure (SMILES) | GFP signal change (wild-type ribosome) | OD600 change [%] | RFP signal change [%]
O=C(NCc1nnnn1-c1ccc(Cl)cc1)c1ccc([N+](=O)[O-])o1 | -23% (active) | 2.62 | -4.79
Cc1ccc(S(=O)(=O)N2CC(O)C[C@H]2C(=O)OCC(=O)Nc2ccc(N3CCOCC3)cc2)cc1C (stereo not given in full) | 4.3% (inactive) | 7.03 | 2.94
C[C@@H]1COCc2cnnn2CC[C@H](Cc2ccccc2)C(=O)N1 | 1.97% (inactive) | 6.09 | 0.175
CS(=O)(=O)N(CC(=O)N1CCc2ccccc2C1)c1ccc(Br)cc1 | -22.4% (active) | -11 | 0.676
O=C(/C=C/c1ccc(OCc2c(F)cccc2Cl)cc1)N1CCOCC1 | -49% (inactive) | -72.9 | -13.9
COc1ccc(C#Cc2cnc3c(c2)C(=O)N([C@H](C)CO)C[C@H](C)[C@H](CN(C)S(=O)(=O)c2ccc(F)cc2)O3)cc1OC | -1.5% (inactive) | 6.11 | 0.148
Cc1ncoc1C(=O)NCCC(c1ccccc1)c1ccccc1 | -22.1% (active) | -9.13 | 0.235
O=C(NCCc1ccccc1)c1cccc(NC(=O)c2ccccc2)c1 | -23.9% (active) | -10 | 0.86
O=C(O)CSCC(=O)Nc1ccc(C(F)(F)F)cc1 | 9.65% (inactive) | 10.9 | 3.37
Cn1c(SCC(=O)N2CCCCC2)nc2c(c1=O)SCC2 | 5.14% (inactive) | -0.579 | -0.99
CN1CCN(c2ccc(NC(=O)c3ccc4c(c3)OCCO4)cc2Cl)CC1 | 3.42% (inactive) | 2.75 | -7.15
O=C(NCCCN1CCOCC1)c1ccc([N+](=O)[O-])cc1[N+](=O)[O-] | 7.34% (inactive) | 6.35 | -0.35
COc1cccc(C(NC(C)=O)c2nc(-c3ccccc3OC)cs2)c1 (stereo not given) | -17.2% (active) | -5.72 | 3.69
O=C(C1CCC1)N1CC(=O)N2[C@@H](CO)[C@@H](c3ccc(C#Cc4cccc(F)c4)cc3)[C@@H]2C1 | -59.7% (inactive) | -79.3 | -12.2
CC(=O)Nc1cccc(NC(=O)c2ccc3c(c2)CCN3S(C)(=O)=O)c1 | -1.52% (inactive) | 7.81 | 5.89
COc1ccccc1NC(=O)N1C[C@@H]2[C@H](c3ccccc31)[C@H](CO)N2CC1CCOCC1 | 0.276% (inactive) | -6.98 | 0.913
Nc1ccc(N=Nc2ccccc2Cl)c(N)n1 | -31.4% (active) | -18.6 | -5.26
Cc1cccc(C)c1N1C(=O)CN(Cc2ccccc2)C1=S | -22.1% (active) | -16.8 | -3.28
C[C@@H]1CN([C@@H](C)CO)C(=O)c2cccc(NC(=O)Nc3ccc(F)cc3)c2O[C@H]1CN(C)Cc1ccc(-c2ccccc2)cc1 | -7.51% (inactive) | -2.98 | -0.352
CCN1C(=O)/C(=C2\SC(N3CCCCC3)=NC2=O)c2ccccc21 | -24% (active) | 0.66 | -4.52
CCC(=O)Nc1ccc2c(c1)OC[C@@H](C)N(CC1CC1)C[C@H](C)[C@H](OC)CN(C)C2=O | 1.22% (inactive) | -0.6 | -0.045
COCCn1c(=O)[nH]c(=O)c2cc(C(=O)c3cc(OC)ccc3O)cnc21 | -0.725% (inactive) | -0.37 | 12.8

Structure (SMILES) | GFP signal change (wild-type ribosome) | OD600 change [%] | RFP signal change [%]
C[C@@H]1CN([C@H](C)CO)C(=O)c2cc(-c3cccc(F)c3)cnc2O[C@@H]1CN(C)C | 2.27% (inactive) | 6.45 | -2.92
Cn1cc(CCC(=O)NC2CC2)c2ccccc21 | 4.27% (inactive) | 10.1 | -0.645
N#CC1=C(N)Oc2cc(N)ccc2C1c1ccccc1 (stereo not given) | 5.33% (inactive) | 13.2 | 8.27
Cc1ccc(C(=O)NCC(=O)OCC(=O)Nc2cccc(S(=O)(=O)N3CCCC3)c2)cc1C | -20.9% (active) | -2.78 | -2.48
CO[C@@H]1CN(C)C(=O)c2cc(NS(=O)(=O)c3ccccc3)ccc2OC[C@@H](C)N(C(=O)NC(C)C)C[C@@H]1C | 1.8% (inactive) | -5.96 | -2.55
O=C(NCC[C@H]1CC[C@@H](NC(=O)c2ccncc2)[C@@H](CO)O1)Nc1ccc(Cl)cc1 | -17.2% (inactive) | -25.9 | -0.789
C=CCN(c1ccccc1C(=O)NCC(=O)OCC)S(=O)(=O)c1ccc(C)cc1 | 5.68% (inactive) | -1.3 | 1.08
Cc1noc(C)c1S(=O)(=O)Nc1ccc2c(c1)C(=O)N([C@H](C)CO)C[C@H](C)[C@H](CN(C)S(=O)(=O)c1cn(C)cn1)OCCCC[C@@H](C)O2 | -2.25% (inactive) | -4.58 | -3.75
COc1ccc(CNC(=O)COC(=O)c2ccc(C)c(S(=O)(=O)N3CCOCC3)c2)cc1OC | -1.36% (inactive) | -0.45 | 4.29
COc1ccc(NC(=O)N(C)C[C@@H]2OCCCC[C@@H](C)Oc3ccc(NS(=O)(=O)c4cn(C)cn4)cc3C(=O)N([C@@H](C)CO)C[C@H]2C)cc1 | -1.24% (inactive) | -4.49 | 0.792
C/C=C/c1ccc([C@@H]2[C@H](CO)N(CC3CCCC3)C23CN(C(=O)CC2CC2)C3)cc1 | -14.4% (inactive) | -40 | 32.6
O=C(Nc1ccccc1F)N1CC(=O)N2[C@H](C1)[C@H](c1ccc(C#Cc3ccc(F)cc3)cc1)[C@@H]2CO | -2.23% (inactive) | -44.6 | 20.2
COc1ccc(-n2cc(CN(C)Cc3n[nH]c(=O)[nH]3)c(-c3cccc(F)c3)n2)cc1 | -10.8% (inactive) | -14.6 | -0.58
Cc1cc(SCc2c(F)cccc2Cl)nc(=O)[nH]1 | -15.5% (inactive) | 0.505 | -0.535
COc1ccc(CNC(=O)C[C@@H]2CC[C@H](NC(=O)c3cccc(F)c3)[C@H](CO)O2)cc1 | -0.639% (inactive) | 4.63 | 0.956
COC(=O)c1c(C)oc(C)c1S(=O)(=O)NCc1ccc(Cl)cc1 | -11.3% (inactive) | -4.55 | -0.764
CCCN(C)C[C@@H]1OCCCC[C@H](C)Oc2ccc(NS(=O)(=O)c3ccc(C)cc3)cc2C(=O)N([C@H](C)CO)C[C@@H]1C | -0.00475% (inactive) | -4.83 | 1.63
Cc1ccc(S(=O)(=O)NCCC(c2ccccc2)c2ccccc2)cc1C(=O)O | -40.5% (active) | -24.2 | -13.9
Cc1ccc(C(=O)N2CCCc3ccccc32)c(Cl)c1 | -20.5% (inactive) | -35.7 | -12.1
CCCc1cc(=O)oc2cc(OCC(=O)Nc3ccc(CN4CCOCC4)cc3)c(Cl)cc12 | 0.107% (inactive) | 0.304 | -1.17
O=C(Cc1ccccc1)N1N=C(c2ccncc2)CC1(O)C(F)(F)F (stereo not given) | 7.85% (inactive) | -1.11 | 2.05
Cc1coc2cc3oc(=O)c(CCC(=O)O)c(C)c3cc12 | -8.99% (inactive) | -10.5 | 3.81

Structure (SMILES) | GFP signal change (wild-type ribosome) | OD600 change [%] | RFP signal change [%]
O=C(COc1ccc(Cl)cc1Cl)N/N=C/c1ccccn1 | -7.74% (inactive) | -28.8 | 0.0022
O=C(CC1CC1)N1[C@@H](CO)[C@@H](c2ccccc2)C12CN(S(=O)(=O)c1ccccc1)C2 | -0.794% (inactive) | 0.08 | 4.17
Cc1noc(C)c1NC(=O)Nc1ccc2c(c1)C(=O)N([C@@H](C)CO)C[C@H](C)[C@H](CN(C)CC1CCCCC1)O2 | 2.74% (inactive) | 1.93 | -1.48
CN(CCOc1ccc(CC2SC(=O)NC2=O)cc1)c1ccccn1 (stereo not given) | -18.5% (active) | -19.1 | 5.83
COc1ccc(NC(=O)N(C)C[C@@H]2Oc3ncc(-c4ccc(C#N)cc4)cc3C(=O)N([C@@H](C)CO)C[C@H]2C)cc1 | -1.74% (inactive) | -0.24 | -0.855
Cc1[nH]c2ccccc2c1SCC(=O)Nc1nccs1 | -21.9% (active) | -16.9 | -2.17
COc1ccc(/C=C2\SC(=S)N(CCC(=O)N3CCOCC3)C2=O)cc1OC | 10.4% (inactive) | 16.7 | 0.46
CCC(=O)N1[C@@H](CO)[C@H](c2ccc(-c3cccc(F)c3)cc2)[C@@H]1CNC(C)=O | -3.61% (inactive) | 3.25 | 2.12
CCNC(=S)N1CCN(CCN=CC2=C(O)CC(C)(C)CC2=O)CC1 | 9.96% (inactive) | 0.25 | -7.06
COC(=O)c1cccc(NC(=O)c2cccc(N3C(=O)CCC3=O)c2)c1 | 0.987% (inactive) | 9.02 | 0.607
COc1ccc(C(=O)NC(=S)NC2CCCCC2)cc1 | -49.8% (inactive) | -73.1 | -12.9
CCCNC(=O)N(C)C[C@@H]1Oc2ncc(-c3cccc(C#N)c3)cc2C(=O)N([C@@H](C)CO)C[C@@H]1C | 5.65% (inactive) | 14.1 | -4.23
CCCC(=O)Nc1ccc2c(c1)C(=O)N(C)[C@@H]1CC[C@H](CC(=O)NCCOC)O[C@H]1CO2 | 3.48% (inactive) | 0.14 | 0.31
COc1cc(/C=C/C(=O)N2CCc3ccccc3C2)cc(OC)c1OC | -21.8% (active) | -16.9 | 0.83
C[C@@H](NC(=O)C[C@@H]1CC[C@H]2[C@@H](COC[C@@H](O)CN2C(=O)Nc2cccc(F)c2)O1)c1ccccc1 | -11.5% (inactive) | -6.23 | 5.17
Cc1ccc(OCCCC(=O)NC(C)c2ccccc2)c(C)c1 (stereo not given) | -20.1% (active) | -9.71 | 4.93
C[C@@H]1CN([C@H](C)CO)C(=O)c2cc(-c3cncnc3)cnc2O[C@@H]1CN(C)Cc1ccc(Oc2ccccc2)cc1 | 1.64% (inactive) | 8.99 | 0.949
Cc1cc([N+](=O)[O-])ccc1NS(=O)(=O)c1ccccc1 | -10.6% (inactive) | -35.5 | -7.16
O=C(COC(=O)c1ccc([N+](=O)[O-])o1)NC12CC3CC(CC(C3)C1)C2 | -30.1% (active) | 9.91 | 3.52
CO[C@@H]1CN(C)C(=O)c2ccc(NS(=O)(=O)c3ccc(Cl)cc3)cc2OC[C@@H](C)N(C)C[C@@H]1C | -0.718% (inactive) | 1.84 | -0.00025
CC(C)NC(=O)Nc1ccc2c(c1)CC(=O)N([C@@H](C)CO)C[C@@H](C)[C@H](CN(C)Cc1ccc(C(F)(F)F)cc1)O2 | 2.02% (inactive) | -34.5 | -0.097
